# Source: PubChem BioAssay (National Center for Advancing Translational Sciences (NCATS))
# Only some compounds are listed: those with a hit (about 8% of all), similar ones and a draw of the others.
# HCV inhibitor: HCV inhibition; Potency, µM (series often up to 41.8 µM), most hits filed as inhibitors; Huh7.5.1 HCVcc-Cre infection, luciferase reporter, 44 h; AID 651820; 340,000 tested, 3.4% active; active = well fitted inhibition curve with a large enough effect; inconclusive = small, poorly fitted or top-dose-only effect, or another doubt; inactive = no such curve, though single readings can be large or run the other way
#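 HCVcc-Cre virus at an moi near 0.5 was added right after compound to cells cultured 4 h from seeding (1,000 cells/well). Luciferase activity was determined 44 h later, 15 min after substrate addition at RT.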
# MARV entry inh: Marburg virus entry inhibition; Potency, µM (top dose mostly 37.8 µM), usual class: inhibitors; Marburg virus pseudotyped entry inhibition, cell reporter; 300,000 tested, 1.8% active; AID 540276; calls by dose curve; tested in HEK293 cells
# LASV entry inh: blocks Lassa virus binding to or entry into cells; AID 540256; Lassa virus pseudotype entry inhibition, cell reporter; 300,000 tested, 1.2% active; Potency, µM (titrated, usually from 37.9 µM), actives largely listed as inhibitors; calls by dose curve; tested in HEK293 cells; note: nearly all actives have a fitted effect of over 50% in size
# HCMV antiviral: blocks human cytomegalovirus replication; HFF cells, HCMV-luciferase reporter, 72 h; active compounds read low; activity change, negative = inhibition, % at 57.5 µM; 410,000 tested, 4.5% active; AID 1259415; in the data active = activity change below about -60%; inconclusive = no clear call, values can overlap the other calls; inactive = above about -39%
#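 Human foreskin fibroblasts infected with luciferase-reporter HCMV at MOI 1 PFU/cell, compounds at two doses. Luciferase measured 72 h post infection; normalized to buffer-only basal and Salinomycin (10uM) controls.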
# FMDV antiviral: foot and mouth disease virus antiviral activity; FMDV antiviral cell-based qHTS; Potency, µM (highest dose often 57.9 µM), actives largely listed as inhibitors; 410,000 tested, 1.2% active; calls by dose curve; tested in HEK293T cells; note: read-out not given here; nearly all actives have a fitted effect of over 45% in size
# SARS PLpro yeast: SARS-CoV PLP inhibition in yeast; S. cerevisiae expressing SARS-CoV PLpro, growth rescue; Potency, µM (highest dose often 32.9 µM), actives largely listed as activators; 330,000 tested, 0.19% active; AID 485353; calls by dose curve; note: nearly all actives have a fitted effect of over 55% in size
# Hits are given with their value; . = inactive; ? = inconclusive; / = no result given; ! = not active in a repeat; [ ] = dose if it differs, or a comment.
SMILES,HCV inhibitor,MARV entry inh,LASV entry inh,HCMV antiviral,FMDV antiviral,SARS PLpro yeast
Cc1ccc(C)c(N2CCN(C(=O)C3CCCN(S(=O)(=O)c4ccc5c(c4)oc(=O)n5C)C3)CC2)c1 (stereo not given),/,?,?,.,16µM,/
CN(C)c1cccc(C(=O)N(C)C2CCCN(Cc3ccccc3F)C2)c1 (stereo not given),.,/,/,-70.9,.,.
COc1ccc(/C=N/NC(=O)c2cccnc2)cc1,.,/,/,.,.,.
OCC1(CCOc2ccccc2)CCN(Cc2ccc(OC(F)F)cc2)CC1,13µM,?,.,.,.,.
COc1ccc(NS(=O)(=O)c2cc(NC(=O)c3ccc(=O)[nH]c3)ccc2N2CCCC2)cc1,?,/,/,-74.3,.,.
Cc1cc2c(cc1C)-n1nnnc1C(N1CCCC1)C(=O)N2 (stereo not given),/,/,/,.,.,/
COC(=O)c1ccc(CN2C(=O)[C@@]3(CC(C)=CC[C@@H](COc4ccccc4)O3)c3c(Br)cccc32)cc1,/,.,.,/,/,/
CC(=O)Nc1cc2c(cc1NC(=O)Cn1nc(-c3ccccc3)ccc1=O)OCCO2,.,.,.,.,.,.
CO/N=C(\c1nonc1N)N1CCN(c2ccc([N+](=O)[O-])cc2Cl)CC1,.,?,.,.,?,.
COc1ccc(-c2nc3c4ccccc4n(CC(=O)Nc4cc(F)ccc4F)c(=O)n3n2)cc1,/,/,.,.,.,/
CCOc1cc(/C=N/NC(N)=S)cc(Br)c1OCc1ccccc1C,11.2µM,?,?,/,.,.
CCc1ccn2cc(-c3ccc4c(c3)OCO4)nc2c1,?,?,0.89µM,-78,8.9µM,.
O=C(NC1CCc2ccccc21)c1cc(COc2cncc(Cl)c2)on1 (stereo not given),13µM,.,?,.,.,.
Cc1ccsc1C(=O)OCC(=O)NC1CCS(=O)(=O)C1 (stereo not given),.,/,/,.,.,.
CC(=O)COc1cccc2ccc(/C=C/c3ccc(Br)s3)nc12,11µM,/,/,.,.,.
CN(C)CCNC(=O)c1ccc(Sc2ccc(Br)cc2)c([N+](=O)[O-])c1,?,?,?,?,.,.
CC(=O)c1cccc(CN2CCCC(C(=O)c3ccc4c(c3)OCO4)C2)c1 (stereo not given),.,?,.,?,.,.
CSc1ccccc1NC(=O)COC(=O)c1ccc(-n2nc(C)cc2C)cc1,.,.,.,-107,.,.
Cc1cnc(C(=O)Nc2ccc(C)c(S(=O)(=O)N3CCCCC3)c2)cn1,.,?,.,.,.,.
Cc1ccc(C)c(C(=O)CSc2n[nH]c(-c3ccncc3)n2)c1,.,.,.,.,.,.
COc1cc(CNC2CCCC2)cc(Cl)c1OCc1ccc(F)cc1,1.3µM,?,?,.,.,.
COc1cc(/C=C2\SC(=S)N(NC(=O)c3ccccc3O)C2=O)ccc1O,.,?,.,.,.,.
O=C(c1ccc(F)cc1)N1CCN2C(=O)c3ccccc3C12c1ccc(Cl)cc1 (stereo not given),.,?,.,-64,.,.
Cc1cc(-n2c(SCc3ccccc3F)nc3[nH]ncc3c2=O)ccc1Cl,/,/,.,-64,.,/
N#Cc1c(NC(=O)CSc2ncnc3c2cnn3-c2ccccc2Cl)sc2c1CCCC2,?,?,?,?,.,.
SMILES,HCV inhibitor,MARV entry inh,LASV entry inh,HCMV antiviral,FMDV antiviral,SARS PLpro yeast
COc1ccc(C(=O)Nc2ccc(C(=O)N3CCOCC3)cc2)cc1OC,.,.,/,.,.,.
CCCCCCn1c([C@H](C)O)nc2ccccc21,/,.,/,/,/,/
COC(=O)c1cccc(NC(=O)NC(=O)c2ccccc2Cl)c1,.,?,?,.,.,.
O=C(Nc1cn(-c2ccccc2)nc1-c1ccc(F)cc1)c1ccccc1,.,.,.,-60.7,.,.
O=C(Nc1c(-c2ccccc2)nc2ccccn12)c1ccccc1F,.,?,.,-64!,.,.
O=C(Cc1cccs1)NNC(=S)NCc1ccco1,.,?,.,.,.,.
CC1=C(C(=O)N(C(C)C)C(C)C)CC(CC(=O)NCCCCc2ccccc2)C(=O)N1Cc1ccc(C(C)(C)C)cc1 (stereo not given),/,/,/,-105,?,/
Cc1ccnc(NC(c2cccnc2)c2ccc3cccnc3c2O)c1 (stereo not given),4µM,8.9µM,?,.,.,.
Cc1cc(SCC(=O)Nc2ccc(O)cc2)n2nc(C)c(-c3ccccc3)c2n1,?,.,.,-62,.,.
C=CCOc1ccc(CNC(C)(C)C)cc1OC,.,.,.,.,.,.
O=c1[nH]c(=O)n(Cc2ccccc2)c2nc(-c3ccc(Oc4ccc(F)cc4)c([N+](=O)[O-])c3)n(CCO)c12,?,?,?,-63.6,.,.
Cc1ccc(CCNc2nc3c(S(=O)(=O)c4ccccc4)nnn3c3ccsc23)cc1,/,/,.,.,.,/
c1cnc2nc(-c3ccc4c(c3)OCO4)cn2c1,.,?,.,.,.,.
Cn1c(=O)c2c(nc(CN3CCN(c4ccc(F)cc4)CC3)n2Cc2ccccc2F)n(C)c1=O,?,16µM,.,.,.,.
Nc1ccc(Oc2ccccc2-c2ccccc2)cc1,.,5.6µM,5.6µM,-82,7.9µM,/
CC1CC1C(=O)Nc1cc(S(=O)(=O)N2CCOCC2)ccc1N1CCCC1 (stereo not given),10µM,.,.,?,.,.
COc1ccc(NS(=O)(=O)c2ccc3oc(SC(C)C(N)=O)nc3c2)cc1 (stereo not given),10µM,?,?,/,.,.
C=CCC[C@@H](Cc1ccc(F)cc1)C(=O)OC[C@H](Cc1c[nH]c2ccccc12)NC(=O)[C@@H](CC=C)CC(=O)N[C@H](CO)Cc1ccccc1,.,/,/,.,.,.
COc1ccc(CCCc2nnc(SCC(=O)Nc3nccs3)n2C)cc1C,.,.,21µM,.,.,.
Cc1ccc(Cl)cc1N1CCN(C(=O)C2(S(=O)(=O)c3ccc(Cl)cc3)CC2)CC1,14µM,.,.,.,?,.
COCCn1c(=O)[nH]c(=O)c2c1nc(-c1ccc(-c3ccc(Cl)cc3[N+](=O)[O-])o1)n2Cc1ccccc1,10µM,?,10µM,.,?,.
CCN1CCN(C(c2ccccc2)c2nnnn2C(C)(C)C)CC1 (stereo not given),/,/,/,.,.,/
CCOC(=O)c1cccc(NC(=O)CCc2c(C)nc3cc(-c4ccc(Cl)cc4)nn3c2C)c1,/,.,?,.,?,/
CCOc1ccc(CC(=O)Nc2nccs2)cc1,.,.,.,.,.,.
CCCCC(CC)C(=O)Oc1ccc(O)c(C(C)(C)C)c1 (stereo not given),?,?,10µM,?,.,.
SMILES,HCV inhibitor,MARV entry inh,LASV entry inh,HCMV antiviral,FMDV antiviral,SARS PLpro yeast
CC(C)c1ccc(NC(=O)c2cnc3sc(N4CCCC4)nn3c2=O)cc1,/,/,.,?,.,/
CC(=O)Nc1ccc(NC(=O)c2cc(C3CC3)nc3c2cnn3C(C)C)cc1,10µM,.,?,.,.,.
CCc1c2c(nc3ccc(OC(=O)N4CCC(N5CCCCC5)CC4)cc13)-c1cc3c(c(=O)n1C2)COC(=O)[C@]3(O)CC,.,/,/,-92.2,.,/
Cc1ccc2nc(CN(C)C(=O)[C@@H](Cc3ccccc3)NC(=O)[C@H]3O[C@@H](n4cnc(C(N)=O)n4)[C@H](O)[C@@H]3O)[nH]c2c1,/,/,/,.,/,/
Cc1oc2c(c1C(=O)c1ccccc1)C(=O)C(=O)c1ccccc1-2,10µM,?,10µM,-102.9,?,.
CC(C(=O)NC1C=CS(=O)(=O)C1)N1C(=O)/C(=C\c2ccccc2)SC1=S (stereo not given),.,/,/,?,.,/
COc1cc(CNC2CCCCCCC2)cc(Cl)c1OCC(N)=O,.,/,/,.,.,.
O=C1C(n2ccc3ccccc32)c2cccc(F)c2N1Cc1ccc(C(F)(F)F)cc1 (stereo not given),/,/,/,.,/,/
